From PubChem BioAssay AID720597 (Broad Institute, 2013)
Measured potencies and affinities stand elsewhere.

target: NAD-dependent protein deacylase sirtuin-5, mitochondrial (Homo sapiens) (UniProt Q9NXA8); assay: blockers of sirtuin-5 peptide desuccinylation – biochemical, fluorescence imaging, cherry-pick, set 6, dose response (AID 720597); conditions: Purified SirT5, succinyl-peptide-AMC/trypsin fluorescence; series mostly up to 15 µM; activity change, negative = inhibition: at the top concentration;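 further: lower AMC signal can also come from blocking the trypsin step; 0% = median of neutral control wells and -100% = median of positive control wells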
Sequence (Q9NXA8 whole entry, looked up): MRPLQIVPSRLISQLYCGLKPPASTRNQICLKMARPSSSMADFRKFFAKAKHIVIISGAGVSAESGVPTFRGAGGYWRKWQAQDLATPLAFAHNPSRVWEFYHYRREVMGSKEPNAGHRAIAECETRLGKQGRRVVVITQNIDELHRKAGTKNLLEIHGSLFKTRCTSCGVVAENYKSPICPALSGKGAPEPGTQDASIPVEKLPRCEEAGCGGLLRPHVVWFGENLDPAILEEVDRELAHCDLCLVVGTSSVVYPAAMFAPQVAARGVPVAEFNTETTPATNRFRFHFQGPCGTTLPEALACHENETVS

Activity change, negative = inhibition, inactive:
C[C@H]1CN([C@@H](C)CO)S(=O)(=O)c2ccc(/C=C/c3ccccc3)cc2O[C@@H]1CN(C)Cc1ccccc1 28.7%
COc1ccc(C#Cc2ccc([C@H]3[C@@H](CO)N4C(=O)CN(C(=O)c5cccnc5)C[C@@H]34)cc2)cc1 7.65%
C[C@H](CO)N1C[C@H](C)[C@@H](CN(C)S(=O)(=O)c2ccccc2)Oc2ccc(NC(=O)Nc3ccc(C(F)(F)F)cc3)cc2CC1=O -26.9%
COc1cccc(S(=O)(=O)N(C)C[C@@H]2Oc3cc(C4=CCCC4)ccc3S(=O)(=O)N([C@H](C)CO)C[C@H]2C)c1 1.6%
Cc1noc(C)c1NC(=O)Nc1cccc2c1O[C@@H](CN(C)Cc1ccc(Oc3ccccc3)cc1)[C@H](C)CN([C@@H](C)CO)C2=O -13.3%
CCC(=O)N1[C@H](CO)[C@H](c2ccc(-c3ccccc3)cc2)[C@H]1CN(CC)C(C)=O 2.76%
CCCC#Cc1ccc([C@H]2[C@@H](CO)N3CCCCN(S(=O)(=O)Cc4ccccc4)C[C@@H]23)cc1 6.68%
C[C@H]1CN([C@@H](C)CO)S(=O)(=O)c2ccc(/C=C/c3ccccc3)cc2O[C@@H]1CN(C)C(=O)NC1CCCCC1 15.3%
O=C(C[C@H]1CC[C@@H](NS(=O)(=O)c2ccccc2)[C@@H](CO)O1)NCc1ccncn1 27.1%
COc1cc2c(cc1OC)CN(C(=O)[C@@H]1[C@H]3C(=O)O[C@H](c4ccccc4)[C@H](c4ccccc4)N3[C@H](c3ccc(OCCO)cc3)[C@@]13C(=O)Nc1ccc(C#CCNC(N)=O)cc13)CC2 -12.1%
COc1cccc(NC(=O)N2CC(=O)N3[C@H](CO)[C@H](c4ccc(C#CCC5CCCC5)cc4)[C@@H]3C2)c1 -10.9%
C[C@@H]1CN([C@H](C)CO)C(=O)Cc2cc(NS(=O)(=O)c3ccc(F)cc3)ccc2O[C@@H]1CN(C)Cc1ccc(C(F)(F)F)cc1 -20.2%
CN(C)C(=O)[C@@H]1[C@@H](CO)[C@@H]2Cn3c(ccc(-c4ccccc4)c3=O)[C@@H]2N1Cc1ccccc1 -1.33%
Cc1noc(C)c1S(=O)(=O)Nc1ccc2c(c1)C(=O)N([C@@H](C)CO)C[C@@H](C)[C@H](CN(C)Cc1ccc(Cl)c(Cl)c1)OCCCC[C@@H](C)O2 17%
Cc1ccc(S(=O)(=O)N(C)C[C@H]2OCCCC[C@@H](C)Oc3ccc(NS(=O)(=O)c4ccc(Cl)cc4)cc3C(=O)N([C@@H](C)CO)C[C@@H]2C)cc1 -24.6%
C[C@H](CO)N1C[C@H](C)[C@H](CN(C)CC2CCCCC2)Oc2ccc(NS(=O)(=O)c3ccc(Cl)cc3)cc2CC1=O -1.38% [at 7.5 µM]
C[C@@H]1CN([C@@H](C)CO)C(=O)c2cccc(NC(=O)c3ccc(-c4nccs4)cc3)c2O[C@@H]1CN(C)Cc1ccc(C(F)(F)F)cc1 -0.017% [at 7.5 µM]
CCCC#Cc1ccc2c(c1)O[C@H](CN(C)C(=O)Nc1ccccc1F)[C@@H](C)CN([C@H](C)CO)S2(=O)=O -20.4%
C[C@@H]1CN([C@H](C)CO)C(=O)c2cccc(NC(=O)C3CCCCC3)c2O[C@@H]1CN(C)CC1CC1 -16.1%
CC(C)c1cn(CC[C@H]2CC[C@H](NS(=O)(=O)c3ccc(F)cc3)[C@@H](CO)O2)nn1 10.1%
C=CCOC(=O)[C@@H]1[C@H]2C(=O)O[C@H](c3ccccc3)[C@H](c3ccccc3)N2[C@H](c2ccc(OCCOC(=O)[C@@H]3C[C@@H]4C(=O)N[C@@H](Cc5ccccc5)C(=O)N4[C@@H]3c3ccc(O)cc3)cc2)[C@@]12C(=O)Nc1ccc(I)cc12 12%
CNC[C@H]1Oc2ccc(NC(=O)Nc3ccc(F)cc3)cc2CC(=O)N([C@H](C)CO)C[C@@H]1C 13.9%
CC(C)C#Cc1cnc2c(c1)C(=O)N([C@H](C)CO)C[C@H](C)[C@@H](CN(C)C(=O)CN1CCOCC1)O2 -8.28%
C/C=C/c1ccc2c(c1)O[C@H](CN(C)Cc1cccc(F)c1)[C@H](C)CN([C@@H](C)CO)S2(=O)=O 29.6%
C[C@@H]1CN([C@@H](C)CO)C(=O)c2cc(-c3cccc(F)c3)cnc2O[C@@H]1CN(C)Cc1ccncc1 19.1%
COc1ccc(S(=O)(=O)N(C)C[C@@H]2OCCCC[C@H](C)Oc3ccc(NS(=O)(=O)c4ccc(Cl)cc4)cc3C(=O)N([C@@H](C)CO)C[C@H]2C)cc1 -14.2%
CO[C@H]1CC[C@@H]2CCOc3c(C#N)cccc3C(=O)N(C)C[C@H](C)C(=O)N(C)C[C@@H]1O2 -14.8%
CC(C)OC(=O)N(C)C[C@@H]1OCc2cn(nn2)CCCC(=O)N([C@H](C)CO)C[C@H]1C -7.79%
C[C@H]1CN([C@@H](C)CO)C(=O)c2cc(-c3ccc(C#N)cc3)cnc2O[C@@H]1CN(C)C(=O)Nc1ccc(C(F)(F)F)cc1 -27.3%
